Measurements published in PubChem BioAssay (NCI).
About 79,000 compounds went through this panel and 15% of them were active in at least one assay; those are over-represented in the sample as a whole. The source made the active and inactive calls. Cut-off read from the data, not from the text of the source: active = growth inhibition above about 70%; inactive = the rest.

How the values were obtained:
[1] = NCI Yeast Anticancer Drug Screen. Data for the rad52 strain (AID 147);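 note: 0% = growth of vehicle-treated control cultures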; conditions: S. cerevisiae rad52 mutant growth inhibition, stronger effect = higher value
Method in brief: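 Compounds are applied to a genetically defined yeast strain lacking normal DNA damage repair, and inhibition of growth is expressed relative to cultures given vehicle only.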

[2] = NCI Yeast Anticancer Drug Screen. Data for the wt1 strain (AID 149);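 note: 0% = growth of vehicle-treated wt1 cultures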; conditions: S. cerevisiae wt1 strain (SPY 50644) growth inhibition, stronger effect = higher value
Method in brief: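 Yeast wt1 strain exposed to compounds; growth inhibition measured relative to vehicle-treated controls.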

[3] = NCI Yeast Anticancer Drug Screen. Data for the rad50EPP+ strain (AID 151);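 note: 0% = growth of vehicle-treated control cultures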; conditions: S. cerevisiae rad50 mutant strain, stronger effect = higher value
Method in brief: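 Compounds were applied to the rad50EPP+ yeast strain, which bears a defined DNA repair alteration, and growth inhibition was determined relative to vehicle-treated cultures.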

[4] = NCI Yeast Anticancer Drug Screen. Data for the mgt1 strain (AID 153); conditions: S. cerevisiae mgt1 mutant growth inhibition, stronger effect = higher value
Method in brief: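 Strain: mgt1 yeast, one of a set carrying defined DNA damage repair or cell cycle control alterations. Compound-treated growth compared with vehicle.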

[5] = NCI Yeast Anticancer Drug Screen. Data for the rad50 strain (AID 155);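 note: 0% = growth of vehicle-only cultures of the same strain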; conditions: S. cerevisiae rad50 strain growth inhibition, stronger effect = higher value
Method in brief: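 Yeast carrying a defined DNA repair defect were exposed to test compounds, and growth was compared with vehicle-treated controls to give percent inhibition.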

[6] = NCI Yeast Anticancer Drug Screen. Data for the mec2-1 strain (AID 157); conditions: S. cerevisiae mec2-1 strain, stronger effect = higher value
Method in brief: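 Strain: mec2-1 (DNA repair/cell cycle alteration). Compound exposure, then growth measured; inhibition expressed relative to vehicle.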

[7] = NCI Yeast Anticancer Drug Screen. Data for the sgs1 mgt1 strain (AID 161);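 note: 0% = growth of cultures given vehicle only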; conditions: S. cerevisiae sgs1 mgt1 strain, stronger effect = higher value
Method in brief: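 Mutant yeast exposed to compound; growth scored against vehicle-only wells.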

[8] = NCI Yeast Anticancer Drug Screen. Data for the CLN2oe strain (AID 163);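 note: 0% = growth of vehicle-only control cultures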; conditions: S. cerevisiae CLN2oe strain, stronger effect = higher value
Method in brief: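 Growth of a genetically modified yeast strain is measured after compound exposure and compared with cultures given vehicle alone.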

[9] = NCI Yeast Anticancer Drug Screen. Data for the cln2 rad14 strain (AID 165);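 note: 0% = growth equal to vehicle treated cultures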; conditions: S. cerevisiae cln2 rad14 strain, stronger effect = higher value
Method in brief: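 Compounds are applied to the cln2 rad14 yeast strain, and growth is then compared with that of vehicle-treated cultures to give inhibition.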

[10] = NCI Yeast Anticancer Drug Screen. Data for the bub3 strain (AID 167); conditions: S. cerevisiae bub3 mutant strain, stronger effect = higher value
Method in brief: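 Compounds were applied to a genetically altered yeast strain carrying a cell-cycle control defect. Growth inhibition was scored against vehicle-treated controls.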

[11] = NCI Yeast Anticancer Drug Screen. Data for the wt2 strain (AID 169);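 note: 0% = growth of vehicle-treated yeast cultures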; conditions: S. cerevisiae wt2 strain growth inhibition, stronger effect = higher value
Method in brief: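 This strain belongs to a panel of yeast strains with defined genetic alterations in DNA damage repair or cell cycle control. Compounds are applied, and growth inhibition is measured against vehicle-treated cultures.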

[12] = NCI Yeast Anticancer Drug Screen. Data for the mlh1 strain (AID 171);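 note: 0% = growth of vehicle-treated control cultures of the same strain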; conditions: S. cerevisiae mlh1 strain growth inhibition, stronger effect = higher value
Method in brief: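 Growth of the mutant yeast strain after compound exposure, expressed as inhibition relative to vehicle-only controls.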

[13] = NCI Yeast Anticancer Drug Screen. Data for the sgs1 strain (AID 173);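 note: 0% = growth of vehicle-only control cultures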; conditions: S. cerevisiae sgs1 mutant, stronger effect = higher value
Method in brief: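 Growth of a yeast strain bearing a defined genetic alteration is measured after compound treatment. Inhibition is expressed relative to vehicle-only controls.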

[14] = NCI Yeast Anticancer Drug Screen. Data for the mlh1 rad18 strain (AID 175); conditions: S. cerevisiae mlh1 rad18 strain growth inhibition, stronger effect = higher value
Method in brief: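 Read-out is yeast growth inhibition, calculated against vehicle-only controls. The compound was applied to a strain engineered with DNA damage repair alterations.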

[15] = NCI Yeast Anticancer Drug Screen. Data for the rad18 strain (AID 177); conditions: S. cerevisiae rad18 mutant growth inhibition, stronger effect = higher value
Method in brief: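 Growth of the mutant yeast strain after compound exposure, normalised to vehicle-only cultures.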

[16] = NCI Yeast Anticancer Drug Screen. Data for the rad14 strain (AID 159);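 note: 0% = growth of vehicle-treated control cultures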; conditions: S. cerevisiae rad14 strain growth inhibition, stronger effect = higher value
Method in brief: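 Yeast cells carrying a defined DNA-repair defect were exposed to compounds, and growth inhibition was calculated relative to vehicle-treated control cultures.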

[17] = at 5.0 µM (retest, dose inferred, filed as 0.5)
[18] = at 50.0 µM (retest, dose inferred, filed as 5.0)

Measured: growth inhibition

Cc1ccc(Cl)cc1NC(=O)OCCN(C)C(=O)Nc1cc(Cl)ccc1C
inactive: [1]; at 1.2 µM 7% | [1]; at 3.7 µM -12% | [1]; at 11.0 µM -36% | [1]; at 33.0 µM -21% | [1]; at 100.0 µM -1% | [2]; at 1.2 µM -30% | [2]; at 3.7 µM -35% | [2]; at 11.0 µM -38% | [2]; at 33.0 µM -30% | [2]; at 100.0 µM 34% | [3]; at 1.2 µM -26% | [3]; at 3.7 µM -20% | [3]; at 11.0 µM -14% | [3]; at 33.0 µM -6% | [3]; at 100.0 µM -11% | [4]; at 1.2 µM -29% | [4]; at 3.7 µM -28% | [4]; at 11.0 µM -29% | [4]; at 33.0 µM -24% | [4]; at 100.0 µM 2% | [5]; at 1.2 µM -26% | [5]; at 3.7 µM -34% | [5]; [17] 57% | [5]; at 11.0 µM -35% | [5]; at 33.0 µM -31% | [5]; at 100.0 µM 19% | [6]; at 1.2 µM -28% | [6]; at 3.7 µM -34% | [6]; [17] 57% | [6]; at 11.0 µM -36% | [6]; at 33.0 µM -31% | [6]; at 50.0 µM 61% | [6]; at 100.0 µM -21% | [7]; [17] -29% | [7]; [18] 32% | [7]; at 50.0 µM 37.6% | [8]; at 1.2 µM -48% | [8]; at 3.7 µM -28% | [8]; at 11.0 µM -48% | [8]; at 33.0 µM -33% | [8]; at 100.0 µM -26% | [9]; [17] 17% | [10]; at 1.2 µM -39% | [10]; at 3.7 µM -39% | [10]; [17] 13% | [10]; at 11.0 µM -42% | [10]; at 33.0 µM -36% | [10]; [18] 56% | [10]; at 50.0 µM 46.9% | [10]; at 100.0 µM 13% | [11]; at 1.2 µM -37% | [11]; at 3.7 µM -27% | [11]; at 11.0 µM -23% | [11]; at 33.0 µM -8% | [11]; at 100.0 µM 6% | [12]; at 1.2 µM -24% | [12]; at 3.7 µM -36% | [12]; at 11.0 µM -33% | [12]; at 33.0 µM -30% | [12]; at 100.0 µM 11% | [13]; at 1.2 µM -22% | [13]; at 3.7 µM -21% | [13]; at 11.0 µM -23% | [13]; at 33.0 µM -15% | [13]; at 100.0 µM 8% | [14]; [17] 45% | [14]; at 50.0 µM 62% | [15]; at 1.2 µM -27% | [15]; at 3.7 µM -35% | [15]; at 11.0 µM -33% | [15]; at 33.0 µM -37% | [15]; at 100.0 µM 15%
active: [5]; [18] 95% | [5]; at 50.0 µM 86% | [6]; [18] 93% | [9]; [18] 75% | [9]; at 50.0 µM 85.1% | [14]; [18] 98%

CC12C(=O)OC(=O)C(c3ccccc31)c1ccccc12
inactive: [1]; at 1.2 µM -8% | [1]; at 3.7 µM -2% | [1]; at 11.0 µM -12% | [1]; at 33.0 µM -4% | [1]; at 100.0 µM 3% | [2]; at 1.2 µM 2% | [2]; at 3.7 µM -2% | [2]; at 11.0 µM 4% | [2]; at 33.0 µM 2% | [2]; at 100.0 µM 9% | [3]; at 1.2 µM -11% | [3]; at 3.7 µM -25% | [3]; at 11.0 µM -30% | [3]; at 33.0 µM 19% | [3]; at 100.0 µM 9% | [4]; at 1.2 µM -7% | [4]; at 3.7 µM -9% | [4]; at 11.0 µM -5% | [4]; at 33.0 µM -4% | [4]; at 100.0 µM -6% | [6]; at 1.2 µM -5% | [6]; at 3.7 µM -6% | [6]; [17] 47% | [6]; at 11.0 µM -5% | [6]; at 33.0 µM -5% | [6]; [18] 28% | [6]; at 100.0 µM -2% | [16]; at 1.2 µM -4% | [16]; at 3.7 µM -9% | [16]; at 11.0 µM 0% | [16]; at 33.0 µM 2% | [16]; at 100.0 µM 8% | [7]; [17] 33% | [7]; [18] 21% | [8]; at 1.2 µM -9% | [8]; at 3.7 µM -8% | [8]; at 11.0 µM -10% | [8]; at 33.0 µM -11% | [8]; at 100.0 µM -10% | [9]; [17] 9% | [9]; [18] 5% | [10]; at 1.2 µM -7% | [10]; at 3.7 µM -5% | [10]; [17] 28% | [10]; at 11.0 µM -8% | [10]; at 33.0 µM -5% | [10]; [18] 49% | [10]; at 50.0 µM 68.1% | [10]; at 100.0 µM 2% | [11]; at 1.2 µM -7% | [11]; at 3.7 µM -5% | [11]; at 11.0 µM 11% | [11]; at 33.0 µM 9% | [11]; at 100.0 µM 7% | [12]; at 1.2 µM -11% | [12]; at 3.7 µM -9% | [12]; at 11.0 µM -7% | [12]; at 33.0 µM -6% | [12]; at 100.0 µM -6% | [13]; at 1.2 µM -12% | [13]; at 3.7 µM -8% | [13]; at 11.0 µM -1% | [13]; at 33.0 µM 2% | [13]; at 100.0 µM 11% | [14]; [17] 58% | [14]; [18] 54% | [15]; at 1.2 µM -8% | [15]; at 3.7 µM -10% | [15]; at 11.0 µM -5% | [15]; at 33.0 µM 0% | [15]; at 100.0 µM -7%
active: [6]; at 50.0 µM 91% | [7]; at 50.0 µM 97.2% | [9]; at 50.0 µM 76.2% | [14]; at 50.0 µM 93.6%

COc1ccc(C2C3=C(COC3=O)OC(C)(C)Oc3cc4c(cc32)OCO4)cc1OC (stereo not drawn)
inactive: [1]; at 1.2 µM 17% | [1]; at 3.7 µM 19% | [1]; at 11.0 µM 11% | [1]; at 33.0 µM 47% | [2]; at 1.2 µM 9% | [2]; at 3.7 µM 10% | [2]; at 11.0 µM 13% | [2]; at 33.0 µM 23% | [3]; at 1.2 µM 5% | [3]; at 3.7 µM 4% | [3]; at 11.0 µM 4% | [3]; at 33.0 µM 4% | [3]; at 100.0 µM 12% | [4]; at 1.2 µM 27% | [4]; at 3.7 µM 26% | [4]; at 11.0 µM 31% | [4]; at 33.0 µM 54% | [6]; at 1.2 µM 25% | [6]; at 3.7 µM 29% | [6]; [17] 9% | [6]; at 11.0 µM 33% | [6]; at 33.0 µM 58% | [6]; [18] 65% | [16]; at 1.2 µM 11% | [16]; at 3.7 µM 5%
active: [1]; at 100.0 µM 93% | [2]; at 100.0 µM 94% | [4]; at 100.0 µM 94% | [6]; at 50.0 µM 96.1% | [6]; at 100.0 µM 95%
